Experimental data taken from PMC5700166.

Target: T1, GST-Aq-NF-kB (Amphimedon queenslandica, UniProt A9Y5G7 2-389)
T1 sequence: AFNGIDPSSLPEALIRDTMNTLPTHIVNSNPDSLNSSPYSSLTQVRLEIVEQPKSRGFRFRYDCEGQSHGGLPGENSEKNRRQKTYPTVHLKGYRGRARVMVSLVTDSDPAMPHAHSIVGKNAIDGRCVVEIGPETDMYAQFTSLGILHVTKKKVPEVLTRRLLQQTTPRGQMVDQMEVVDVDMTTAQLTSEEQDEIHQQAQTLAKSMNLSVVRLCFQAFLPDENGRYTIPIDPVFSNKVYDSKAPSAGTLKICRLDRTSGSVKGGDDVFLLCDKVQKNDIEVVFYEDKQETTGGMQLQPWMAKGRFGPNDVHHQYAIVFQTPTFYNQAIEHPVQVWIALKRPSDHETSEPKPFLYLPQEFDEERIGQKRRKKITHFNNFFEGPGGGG
Assay: protein-binding microarray (PBM); PBM: ~300 nM protein, 6 mM HEPES pH 7.8, 80 mM KCl, 0.5 mM EDTA, 0.5 mM EGTA, 6% glycerol, 35 ng/ul poly-dIdC, 1% milk, 1 h, room temperature; Ap Aiptasia and Nv Nematostella (sea anemones) / Co Capsaspora / Aq Amphimedon (sponge) / Dm Drosophila / Hu human; RHD is the Rel homology domain; high values mean tight binding
Conditions: dsDNA, one strand shown

Sequence	binding signal [z-score]
CCGATTAACATCACGGAAAGTCCTGATGTTAATCGGGTCTTGATTCGCTTGACGCTGCTG	5.28
CCGATTAACATCAGGACATCCCATGATGTTAATCGGGTCTTGATTCGCTTGACGCTGCTG	2.15
CCGATTAACATCAGGAAAAGTACTGATGTTAATCGGGTCTTGATTCGCTTGACGCTGCTG	1.14
CCGATTAACATCAAAAAATTCCTTGATGTTAATCGGGTCTTGATTCGCTTGACGCTGCTG	2.21
CCGATTAACATCAGGATTTTTCATGATGTTAATCGGGTCTTGATTCGCTTGACGCTGCTG	1.09
CCGATTAACATCAATAAAATTCCTGATGTTAATCGGGTCTTGATTCGCTTGACGCTGCTG	1.79
CCGATTAACATCAGCGGAAATCCTGATGTTAATCGGGTCTTGATTCGCTTGACGCTGCTG	1.07
CCGATTAACATCAAAAATTTCCGTGATGTTAATCGGGTCTTGATTCGCTTGACGCTGCTG	2.63
CCGATTAACATCAAAAATTTCCTTGATGTTAATCGGGTCTTGATTCGCTTGACGCTGCTG	2.1
CCGATTAACATCAGGACTTTCCATGATGTTAATCGGGTCTTGATTCGCTTGACGCTGCTG	4.23
CCGATTAACATCAGGTAACTACCTGATGTTAATCGGGTCTTGATTCGCTTGACGCTGCTG	3.17
CCGATTAACATCACGGACTTTCCTGATGTTAATCGGGTCTTGATTCGCTTGACGCTGCTG	5.31
CCGATTAACATCAAAAAAAATCCTGATGTTAATCGGGTCTTGATTCGCTTGACGCTGCTG	2.68
CCGATTAACATCAAGGAAACTCCTGATGTTAATCGGGTCTTGATTCGCTTGACGCTGCTG	2.64
CCGATTAACATCAAGTAATTTCCTGATGTTAATCGGGTCTTGATTCGCTTGACGCTGCTG	1.18
CCGATTAACATCAAAGGATTTCCTGATGTTAATCGGGTCTTGATTCGCTTGACGCTGCTG	1.01
CCGATTAACATCAGGGCTTTCCATGATGTTAATCGGGTCTTGATTCGCTTGACGCTGCTG	3.39
CCGATTAACATCAGGAATTCCAATGATGTTAATCGGGTCTTGATTCGCTTGACGCTGCTG	1.38
CCGATTAACATCACCGGAAATCCTGATGTTAATCGGGTCTTGATTCGCTTGACGCTGCTG	2.27
CCGATTAACATCAAAATTTCCACTGATGTTAATCGGGTCTTGATTCGCTTGACGCTGCTG	1.15

Sequence	binding signal [z-score]
CCGATTAACATCAAGTACTTTCCTGATGTTAATCGGGTCTTGATTCGCTTGACGCTGCTG	1.81
CCGATTAACATCAAAGGAATTCCTGATGTTAATCGGGTCTTGATTCGCTTGACGCTGCTG	2.38
CCGATTAACATCAAGGAAAATCCTGATGTTAATCGGGTCTTGATTCGCTTGACGCTGCTG	3.1
CCGATTAACATCAGAAAATTCCATGATGTTAATCGGGTCTTGATTCGCTTGACGCTGCTG	1.51
CCGATTAACATCACGAAAATTCCTGATGTTAATCGGGTCTTGATTCGCTTGACGCTGCTG	1.41
CCGATTAACATCAGGAAAGTACATGATGTTAATCGGGTCTTGATTCGCTTGACGCTGCTG	1.61
CCGATTAACATCACGGAATTTTATGATGTTAATCGGGTCTTGATTCGCTTGACGCTGCTG	2.25
CCGATTAACATCACGTACTTTCCTGATGTTAATCGGGTCTTGATTCGCTTGACGCTGCTG	2.39
CCGATTAACATCAAGGAATTCCGTGATGTTAATCGGGTCTTGATTCGCTTGACGCTGCTG	1.75
CCGATTAACATCAATGGAATTCCTGATGTTAATCGGGTCTTGATTCGCTTGACGCTGCTG	1.5
CCGATTAACATCAGTACTTTCCATGATGTTAATCGGGTCTTGATTCGCTTGACGCTGCTG	1.95
CCGATTAACATCAGGAATCTCCATGATGTTAATCGGGTCTTGATTCGCTTGACGCTGCTG	1.6
CCGATTAACATCAGGAATTTCCATGATGTTAATCGGGTCTTGATTCGCTTGACGCTGCTG	3.89
CCGATTAACATCACGTAAAACCCTGATGTTAATCGGGTCTTGATTCGCTTGACGCTGCTG	2.12
CCGATTAACATCAGGAAATCCACTGATGTTAATCGGGTCTTGATTCGCTTGACGCTGCTG	1.15
CCGATTAACATCAGGAAAATTTATGATGTTAATCGGGTCTTGATTCGCTTGACGCTGCTG	1.26
CCGATTAACATCAGGAGTTTCCATGATGTTAATCGGGTCTTGATTCGCTTGACGCTGCTG	2.43
CCGATTAACATCAGGTAAGTCCATGATGTTAATCGGGTCTTGATTCGCTTGACGCTGCTG	2.33
CCGATTAACATCAGGATTTTTTATGATGTTAATCGGGTCTTGATTCGCTTGACGCTGCTG	1.59
